Measurements: PubChem BioAssay AID449762 (Southern Research Specialized Biocontainment Screening …, 2010)
In all, about 330,000 compounds went through this assay and about 1,900 (0.58%) were called active. Inconclusive results (about 4%) are left out. Only a sample is shown. Results with a measured potency or affinity are listed apart. Unmarked numbers belong to inactive results. Rule as the data show it: inconclusive = inhibition above about 70% without an active follow-up result; inactive = below that.

Experiment: M. tuberculosis growth inhibition, HTS (AID 449762);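 also: bacterial growth assessed after seven days of incubation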
Conditions: M. tuberculosis H37Rv growth inhibition, 7H9 media; at 25 µM; active compounds read high
Work on `COc1ccccc1NC(=O)N(Cc1ccccc1)C1=NCC(C)S1` (centres undefined) yielded an inhibition of 6.61%. Work on `OC(CNCC1CCCO1)COc1ccc(OCC(O)CNCC2CCCO2)cc1` (centres undefined) yielded an inhibition of 5.75%. With `CCOC(=O)c1c(C)n(C)c2ccc(OCC(O)CNCCc3ccccc3)cc12` (centres undefined) the inhibition was 15.2%. Work on `COc1ccc(N2CCN(C(=O)c3sc4ncn(CC(=O)N5CCCCC5C)c(=O)c4c3C)CC2)cc1` (centres undefined) yielded an inhibition of -4.52%. Molecule `O=C(CSc1nc(-c2ccc(F)cc2)cs1)NCC1CCCO1` (centres undefined) has an inhibition of -0.07%. In the case of `O=C(CSc1nn(-c2ccc(Cl)cc2)c(=S)s1)NCC1CCCO1` (centres undefined), the inhibition is reported as 69.3%. With `CCCCCCCCCCSc1n[nH]c(NC(C)=O)n1` the inhibition was 4.39%. `COc1ccc(OC)c(-c2csc(NC(=O)COC(=O)C3(C)CC3(Cl)Cl)n2)c1` (centres undefined) gave an inhibition of 8.7%. Molecule `CN1CCN(C(=O)/C(=C/c2ccc(F)cc2)c2ccsc2)CC1` has an inhibition of -3.93%. For `COc1cc(/C=C2\C(=N)N3N=C(S(=O)(=O)CC(C)C)SC3=NC2=O)ccc1OC(=O)c1ccco1`, the inhibition was 0.47%. With `CCS(=O)(=O)C1=NN2C(=N)/C(=C\c3ccc(OC(=O)c4ccco4)c(OC)c3)C(=O)N=C2S1` the inhibition was 3.16%. With `Cc1cc(C)c(NS(=O)(=O)c2ccc(Cl)c(C(=O)O)c2)c(C)c1` the inhibition was -6.92%. For `O=C(NCCCNc1ccc([N+](=O)[O-])cc1)C(F)(F)F`, the inhibition was -6.92%. With `CCn1c(COc2ccc(OC)cc2)nnc1SCc1nc2ccccc2c(=O)[nH]1` the inhibition was -7.06%. With `Cc1oc(-c2cccc(C(F)(F)F)c2)nc1CN1CCN(c2ccccn2)CC1` the inhibition was 63.4%. In the case of `CCN(CC)c1ccc(/C=N\N2CCN(Cc3ccc(C)cc3)CC2)cc1`, the inhibition is reported as 38%. In the case of `O=C(NC(=S)NNC(=O)c1cc2ccccc2cc1O)c1ccco1`, the inhibition is reported as 2.19%. For `COc1ccc(C(=O)NC(=S)NNC(=O)c2ccco2)cc1`, the inhibition was 70.2%. Molecule `CCOc1ccc(/C=N/NC(=O)C(C)N(c2ccc(OC)cc2)S(C)(=O)=O)cc1` (centres undefined) has an inhibition of -10.4%. In the case of `Cc1ccc(N(CCC#N)C(=O)COC(=O)c2nc3nc(C)cc(C)n3n2)cc1`, the inhibition is reported as -2.21%. `Cc1nc(N2CCN(c3ccccn3)CC2)c2c(C)c(C(=O)N3CCN(c4ccccc4F)CC3)sc2n1` showed an inhibition of 61.9%. For `Cc1nc(N2CCN(c3ccccn3)CC2)c2c(C)c(C(=O)N3CCN(c4cccc(Cl)c4)CC3)sc2n1`, the inhibition was 60.4%. `CCCC(=O)Nc1nc2ccc(C(=O)OCC)cc2s1` gave an inhibition of -1.4%. With `O=C(CN1C(=O)C2CCCCC2C1=O)OCn1nnc2ccccc2c1=O` (centres undefined) the inhibition was 2.65%. For `O=C(CNC(=O)C1CCCCC1)OCn1nnc2ccccc2c1=O`, the inhibition was 12.9%. In the case of `COc1ccc(C)cc1NC(=O)CCCN1C(=O)CN(C)C1=O`, the inhibition is reported as 4.23%. `CCN1CCN(C(=O)c2ccc(N3CC4CC(C3)c3cccc(=O)n3C4)c([N+](=O)[O-])c2)CC1` (centres undefined) gave an inhibition of 2.16%. With `Cc1ccc(CNC(=O)c2ccc(S(=O)(=O)N(C)C)cc2)n1C` the inhibition was 3.61%. With `CC1(C)Cc2c(sc(NC(=O)c3ccc(C(=O)c4ccccc4)cc3)c2C#N)C(C)(C)N1` the inhibition was 2.99%. Work on `COC(=O)c1c(NC(=O)c2ccccc2)sc2c1CC(C)(C)NC2(C)C` yielded an inhibition of -11.2%. `COc1ccc(C2Nc3ccccc3C(=O)N2c2ccc(C)cc2)cc1COc1ccccn1` (centres undefined) gave an inhibition of -5.39%. In the case of `Cc1ccc(C)c(S(=O)(=O)N2CCN(CC(=O)Nc3cc(C)on3)CC2)c1`, the inhibition is reported as 1.82%. `O=C(N/N=C/c1ccc[nH]1)c1cccc(Br)c1` gave an inhibition of 47%. In the case of `O=C(N/N=C/c1ccc[nH]1)c1cccnc1`, the inhibition is reported as -9.86%. `COc1ccc(CCNC(=O)C2CCCN2S(=O)(=O)c2ccc(F)cc2)cc1OC` (centres undefined) showed an inhibition of 0.4%. For `O=C(CN(Cc1ccco1)C(=O)Cn1nnc(-c2cccs2)n1)NCc1ccccc1`, the inhibition was 4.1%. Molecule `COC/C=C/C1=CC2=CC(=O)C(C)(OC(=O)c3cnc4ccccc4n3)C(=O)C2=CN1c1ccc(CO)cc1` (centres undefined) has an inhibition of 3.29%. `O=C(c1ccc2c(=O)n(Cc3ccccc3)c(=S)[nH]c2c1)N1CCCC1` gave an inhibition of -3.86%. In the case of `CC(CCN1CCC(n2nccc2NC(=O)c2ccccc2Cl)CC1)c1ccccc1` (centres undefined), the inhibition is reported as 15.6%. With `Cc1nc(SCc2ccccc2F)c2cnn(-c3ccccc3)c2n1` the inhibition was 9.04%. With `COc1cccc(-c2nc(C(=O)NCCCN3CCOCC3)cc3c2[nH]c2ccccc23)c1` the inhibition was -10%. Molecule `Cc1ccc(-c2nc(C(=O)NCCCN3CCOCC3)cc3c2[nH]c2ccccc23)cc1` has an inhibition of -3.27%. Molecule `Cc1ccc(OCCn2ncc3ccccc3c2=O)c(C)c1` has an inhibition of 9.3%. With `COc1ccc2c(c1)C(=NO)c1cc(OC)ccc1-2` the inhibition was -4.82%. Work on `ON=C1c2cc(OCCN3CCCCC3)ccc2-c2ccc(OCCN3CCCCC3)cc21` yielded an inhibition of 7.74%. `CC1CCCC(C)N1C(=O)COC(=O)c1ccccc1O` (centres undefined) gave an inhibition of 2.65%. `O=c1[nH]c2ccccc2nc1-c1ccc(Cl)cc1` showed an inhibition of 2.14%. For `O=c1[nH]c2ccccc2nc1-c1ccccc1`, the inhibition was -0.96%. Work on `O=C(N/N=C/C=C/c1ccco1)C(O)c1ccccc1` (centres undefined) yielded an inhibition of 50.7%. `O=C(CCCCCCC(=O)c1ccccc1)c1ccccc1` gave an inhibition of -5.92%. With `O=C(CCCCCCCC(=O)c1ccccc1)c1ccccc1` the inhibition was 4.08%. For `COCC(=O)NC1(c2nnnn2CCOC(=O)Nc2ccc(Cl)cc2)CCCCC1`, the inhibition was -9.42%. Molecule `S=C(Nc1ccccc1Cl)Nc1ccc(Cl)cc1Cl` has an inhibition of -2.8%. With `S=C(NCCNC(=S)Nc1ccccc1Cl)Nc1ccccc1Cl` the inhibition was 4.51%. For `CCC(Sc1nnc2c3ccccc3n(CC)c2n1)C(=O)Nc1sc2c(c1C#N)CCCC2` (centres undefined), the inhibition was 1.09%. `O=[N+]([O-])c1ccc(Nc2nc(NCCO)nc(N3CCCC3)n2)cc1` showed an inhibition of 7.94%. Molecule `O=[N+]([O-])c1ccc(Nc2nc(N3CCOCC3)nc(N3CCOCC3)n2)cc1` has an inhibition of -0.58%. For `S=C(Nc1ccccc1Cl)N(CCCN1CCOCC1)Cc1ccco1`, the inhibition was 0.76%. Work on `Cc1ccc2nc(-c3cccc(Br)c3)cc(C(=O)NC3CC3)c2c1` yielded an inhibition of -6.86%. With `Cc1ccc(-c2cc(C(=O)NC3=NCCS3)c3cc(Br)ccc3n2)o1` the inhibition was 8.99%. `CCN(Cc1ccccc1)C(=O)COC(=O)c1cc(S(=O)(=O)Nc2c(C)n(C)n(-c3ccccc3)c2=O)ccc1C` showed an inhibition of 5.3%. In the case of `CCCCCN(C(=O)CCCSc1nncs1)c1c(N)n(CCCC)c(=O)[nH]c1=O`, the inhibition is reported as 3.89%. In the case of `CN(C)c1ccc(/C=C/[N+](=O)[O-])cc1`, the inhibition is reported as 39%. Molecule `CCN(CC)c1ccc(/C=C/[N+](=O)[O-])cc1` has an inhibition of 0.21%. Molecule `Cc1ccc(/C=N/NC(=O)c2csc(C)c2)o1` has an inhibition of 4.06%. With `O=c1cc(-c2ccccc2)nc(Sc2ccc([N+](=O)[O-])cc2[N+](=O)[O-])[nH]1` the inhibition was 57.1%. For `O=[N+]([O-])c1ccc(Sc2cccc3cccnc23)c([N+](=O)[O-])c1`, the inhibition was 65.5%. With `O=C(O)c1cc(N2C(=O)C3C4C=CC(C4)C3C2=O)ccc1NCc1cccnc1` (centres undefined) the inhibition was 4.01%. With `CCN(c1cc(C)cc(C)c1)S(=O)(=O)c1nnc(NC(=O)C(C)(C)C)s1` the inhibition was 5.8%. Molecule `N/C(=N\OS(=O)(=O)c1cc(Cl)ccc1Cl)c1ccncc1` has an inhibition of 1.49%. For `Cc1ccc(-c2c(C(=O)N/N=C/c3ccc(OC(C)C)cc3)nnn2-c2nonc2N)cc1`, the inhibition was 5.21%. Molecule `CCN1CCN(C(=O)C2CCN(Cc3nc(-c4cccc(Cl)c4)oc3C)CC2)CC1` has an inhibition of -0.4%. For `Cc1oc(-c2cccc(Cl)c2)nc1CN1CCC(C(=O)N2CCN(c3ccccn3)CC2)CC1`, the inhibition was 16.8%. For `C=CCn1c(O)c(C(C)=NCCc2ccccc2)c(=O)[nH]c1=O`, the inhibition was -9.8%. In the case of `COc1cccc(NC(=O)c2cc(CN3C(=O)c4ccccc4C3=O)ccc2OC)c1`, the inhibition is reported as -11.3%. With `Cc1cc(C)cc(C(=O)O/N=C(\N)c2ccc(Br)cc2)c1` the inhibition was 2.33%. `Cc1ccc(C(=O)O/N=C(\N)c2ccc(Br)cc2)cc1` gave an inhibition of 17.7%. Molecule `Cc1ccc(-c2csc3ncnc(NCCC(=O)O)c23)cc1C` has an inhibition of 3.2%. For `COC(=O)C1=C(C)N(C)C(=O)NC1c1cc2c(cc1Br)OCO2` (centres undefined), the inhibition was -1.06%. With `COc1cccc(N2CCN(Cc3nc(N)nc(N4CCCc5ccccc54)n3)CC2)c1` the inhibition was 55.4%. Work on `Nc1nc(CN2CCN(c3cccc(Cl)c3)CC2)nc(N2CCCc3ccccc32)n1` yielded an inhibition of 34.9%. With `O=S(=O)(Cc1cc(Cl)nc(-c2ccncc2)n1)c1ccccc1` the inhibition was 3.28%. In the case of `Cc1ccn2c(NC3CCCC3)c(-c3ccncc3)nc2c1`, the inhibition is reported as -13.9%. Molecule `Cc1ccn2c(NC3CCCCC3)c(-c3cccc(SC4CCCCC4)c3)nc2c1` has an inhibition of 48.6%. With `CC(C)CC(NS(=O)(=O)c1ccc2c(c1)oc(=O)n2C)C(=O)NCc1cccnc1` (centres undefined) the inhibition was -12.4%. `COCCCN1C(=O)c2ccc(C(=O)Nc3cccc(OC)c3)cc2C1=O` gave an inhibition of -8.36%. `COc1ccc(CCNC(=O)c2ccc([N+](=O)[O-])cc2Cl)cc1OC` gave an inhibition of -2.83%. `CCc1cc(C(=O)NC2CCCN(Cc3ccccc3F)C2)n(C)n1` (centres undefined) showed an inhibition of 6.68%. `CC(C)CN(C(=O)CCC(=O)OC(C)C(=O)Nc1cccc(C#N)c1)c1c(N)n(CC(C)C)c(=O)[nH]c1=O` (centres undefined) showed an inhibition of -4.92%.
